Measured values published in PubChem BioAssay (NCI).
About 83,000 compounds went through this panel and 20% of them were active in at least one assay; those are over-represented in the sample as a whole.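 48-hour exposure, single concentration, 96-well plates; percent growth endpoint where 0 means no net growth. Active: below 10.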 Unmarked numbers belong to inactive results. Active and inactive are the calls of the source.

Columns and labels:
Assay in all cases: NCI-60 one-dose screen, 48 h (100 = growth as untreated, 0 = no growth, -100 = all killed)
Conditions in all cases: 10 µM unless noted
BT-549 breast = tested on: BT-549 breast
SW-620 colon = tested on: SW-620 colon
MCF7 breast = tested on: MCF7 breast
HCT-116 colon = tested on: HCT-116 colon
HCC-2998 colon = tested on: HCC-2998 colon
KM12 colon = tested on: KM12 colon
MDA-MB-435 melanoma = tested on: MDA-MB-435 melanoma

SMILES | growth (BT-549 breast) | growth (SW-620 colon) | growth (MCF7 breast) | growth (HCT-116 colon) | growth (HCC-2998 colon) | growth (KM12 colon) | growth (MDA-MB-435 melanoma)
CCc1ccc(C2=C/C(=C/c3ccc(Cl)cc3)C(=O)N2CCc2ccc(S(N)(=O)=O)cc2)cc1 | 38% | 25.2% | 6.29% (active) | 13.6% | 24.8% | 18.8% | 
CC(=O)n1cc(/C=C2\N=C(c3ccc(Cl)cc3)N(c3ccc(S(=O)(=O)Nc4nccs4)cc3)C2=O)c2ccccc21 | 92.8% | 96.2% |  | 92.6% | 107% | 69.9% | 77%
O=C(Nc1ccc(Cl)c(Cl)c1)Nc1ccc(Cl)c([N+](=O)[O-])c1 | -9.25% (active) | 9.66% (active) | 0.367% (active) | 1.83% (active) | 2.28% (active) | 2.33% (active) | 7.8% (active)
Nc1nccc(=S)[nH]1 | 114% | 103% | 93.4% | 109% | 114% | 106% | 110%
Cn1cnc([N+](=O)[O-])c1N1c2ccncc2Sc2ccncc21 | 113% | 95.1% |  | 95.7% | 114% | 103% | 110%
CCC(CC(C)C)Nc1ccc(NC(CC)CC(C)C)cc1 (stereo not drawn) | 97.1% | 84.2% | 89.5% | 59.2% | 95.6% | 63.2% | 107%
Cc1cccc(NC(=O)CCc2ccc(N3C(N)=NC(N)=NC3(C)C)cc2)c1 | 45.8% | 33.5% | 29.3% | 18.9% |  | 22.7% | 25.9%
CCC1S/C(=N\N=C(/C)c2cc3ccccc3o2)N(c2ccccc2)C1=O (stereo not drawn) | 234% | 106% | 162% | 80.8% | 113% | 114% | 107%
CO[C@H]1/C=C/C=C/C=C/C[C@H](OC(=O)[C@@H](C)NC(=O)C2CCCCC2)[C@H](C)[C@@H](O)/C(C)=C\CCC2=CC(=O)C=C(NC(=O)C1)C2=O | -19.6% (active) | 2.69% (active) | -11% (active) | -18.4% (active) | -19.2% (active) | -9.05% (active) | -29.1% (active)
COc1cc(NS(=O)(=O)c2ccc(N)cc2)ncn1 | 107% | 108% | 94.7% | 103% | 109% | 104% | 
COc1ccc2c(c1)OC(N)=C(C#N)C2c1ccc(F)c(F)c1 (stereo not drawn) | 48.3% | 21.3% | 18.8% | 24.2% | 49.7% | 28.6% | -18.6% (active)
CCCCCCCCCCCC(=O)OCCNC(=O)C[n+]1ccccc1 |  | 116% | 97.9% | 103% | 111% | 110% | 
OC(COc1ccccc1Cl)CN1CCN(c2ccc(Cl)cc2)CC1 (stereo not drawn) | 89.9% | 108% | 90.2% | 96.4% | 102% | 100% | 105%
CCOC(=O)c1noc2c1CCc1c-2cn(Cc2ccc(OC)cc2)c1-c1cc(OC)c(OC)c(OC)c1 | 19.6% | 22.9% | 18% | 8.2% (active) | 39.6% | 21.3% | -28.1% (active)
CCc1c(C)c2cc3nc(NCc4ccccc4)oc3c(C)c2oc1=O | 32.6% | 95.8% | 73.1% | 57.2% | 79.6% | 83.5% | 47.7%
Cc1c(NC(=O)c2sc3nc4c(cc3c2N)CN(Cc2ccccc2)CC4)cccc1C(F)(F)F |  | 19.3% | 16.4% | 19.5% | 64.7% | 27% | 13.1%
CN(C)c1ccc(/C=N/n2c(-c3cc(F)c(Cl)cc3Cl)nn(CN3CCOCC3)c2=S)cc1 | 91.3% | 109% | 118% | 92.6% |  | 102% | 80.7%
CC(=O)Nc1ccc(OC(=O)c2ccccc2O)cc1 |  | 101% | 99.5% | 114% |  | 99.1% | 98.6%
COc1cc2ncn3c(=O)c4c5c(sc4nc3c2cc1OC)CCCCC5 | 105% | 101% | 86.8% | 97.4% | 106% | 99.2% | 109%
COc1ccc(-c2nn(-c3ccc(NC(=O)Nc4ccc(Cl)c(Cl)c4)cc3)cc2-c2ccncc2)cc1Cl | 14.2% | 17.6% | 13.3% | 0.339% (active) | 10.4% | 2.25% (active) | 6.69% (active)
O[C@@H]1CCO[C@H](c2ccc3ccccc3c2)C1 | 105% | 105% | 103% | 96.6% | 98.6% | 104% | 106%
Nn1c(CN2CCN(c3cc4c(cc3F)c(=O)c(C(=O)O)cn4C3CC3)CC2)n[nH]c1=S | 112% | 105% | 93.4% | 102% | 92.7% | 103% | 97.9%
COc1cc(NC(=O)C#Cc2ccccc2)c(OC)cc1Cl | 51.3% | 23.9% |  | 21.9% | 90.9% | 49.7% | 59.3%
COc1ccc(/C=C2\CS(=O)(=O)C/C(=C\c3ccc(OC)cc3)C2=O)cc1 | -38.6% (active) | 0.757% (active) | -15% (active) | -83.2% (active) | -98% (active) | -93.2% (active) | -28.8% (active)
COc1cc(NC(C)CCCN2C(=O)c3ccccc3C2=O)c2nc(C)ccc2c1OC (stereo not drawn) | 103% | 97.3% | 90.6% | 85.4% | 95.4% | 107% | 111%
COC(=O)Nc1nc2ccc(Sc3ccccc3)cc2[nH]1 | 49.5% | 18.6% | 21.4% | 15% | 0.2% (active) | 3.07% (active) | 
CCOC(=O)n1cnc2c(Cl)ncnc21 |  | 108% | 95.2% | 101% | 2.2% (active) | 107% | 111%
O=C(Nc1ccc(-n2cc(-c3ccncc3)c(-c3ccc(O)c(Cl)c3)n2)cc1)Nc1ccc(Cl)c(C(F)(F)F)c1 | -19.4% (active) | 19.6% | 15% | 6.73% (active) | 22% | 6.77% (active) | -0.731% (active)
OC[C@@H](O)C(O[C@@H]1O[C@H](CO)[C@H](O)[C@H](O)[C@H]1O)[C@H](O)[C@@H](O)CO (stereo partly drawn) |  | 102% | 106% | 113% | 95.6% | 103% | 95.4%
